# According to the supplement of paper PMC11172423:
# Unmarked numbers belong to inactive results.
# Test system: Madurella mycetomatis MM55
# Test: growth relative to untreated control; higher = less inhibition, active = 20 or less
# Settings: 25 µM
# In short: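 Viability readout used either MTS (2 h, 490 nm) or resazurin (600 nm). Before this, hyphal fragments of M. mycetomatis MM55 or F. senegalensis CBS197.79 in colourless RPMI 1640 with L-glutamine and MOPS (68–72% transmission at 660 nm) had been exposed in 96-well plates to compound at 100 or 25 µM for 7 days at 37 °C. Growth denotes metabolic activity relative to the untreated growth control, with a medium-plus-dye blank subtracted from both.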
row,SMILES,growth
1,Cc1ccc(-c2noc(-c3ccccc3)n2)cc1,43.1%
2,CC[C@H](Nc1ncnc2[nH]cnc12)c1nc2cccc(F)c2c(=O)n1-c1ccccc1,103%
3,C[C@H](Cn1cnc2c(N)ncnc21)OCP(=O)(O)O,89.4%
4,O=C1CN(C(=O)CCC2CCCC2)C(c2ccc(F)cc2)c2cc(Cl)ccc2N1 (stereo unspecified),69.6%
5,COc1ccc(-c2nc3c(NCc4ccccc4)nccc3[nH]2)c(OC)c1,6.23% (active)
6,C[C@H](NC(=O)c1cc2c(F)cccc2[nH]1)c1ccccc1,20.7%
7,Clc1cccc2cnsc12,125%
8,Clc1ccc2ncc(-c3cccc(NC4CCNC4)n3)n2c1 (stereo unspecified),78.8%
9,c1ccc(Nc2cc(Nc3cc(-c4ccccc4)[nH]n3)nc3ccnn23)cc1,8.39% (active)
10,O=C(NCCCNc1nc(Nc2ccc(N3CCOCC3)cc2)ncc1C1CC1)C1CCC1,101%
11,COC(=O)N[C@H](C(=O)N[C@@H](Cc1ccccc1)[C@@H](O)CN(Cc1ccc(-c2ccccn2)cc1)NC(=O)[C@@H](NC(=O)OC)C(C)(C)C)C(C)(C)C,88.9%
12,CCNCc1cc(Nc2ccnc3cc(Cl)ccc23)ccc1O,37%
13,c1cc(N2CCC(CN3CCOCC3)CC2)c2sccc2n1,90.4%
14,CC(C)(C)[S@@](=O)N1Cc2cc(C(=O)NCCc3ccncc3)nc(-c3cccc(-c4ccccc4)c3)c2[C@H]1CCO,67.6%
15,CCCCc1nc(Cl)c(CO)n1Cc1ccc(-c2ccccc2-c2nn[nH]n2)cc1,103%
16,N=C(N)Nc1ccc(C(=O)Oc2ccc3cc(C(=N)N)ccc3c2)cc1,79.9%
17,Cn1nc(C(=O)Nc2ccc(F)c(Cl)c2)c2c1-c1ccccc1S(=O)(=O)C2,86.8%
18,COCC[C@H](NC(=O)c1cc2ccc(C(F)(F)F)cc2[nH]1)c1ccccc1,30.3%
19,COc1ccc2cc1Oc1ccc(cc1)C[C@H]1c3cc(c(OC)cc3CCN1C)Oc1c(O)c(OC)cc3c1[C@@H](C2)N(C)CC3,5.48% (active)
20,O=C(Nc1cccc(-c2n[nH]c3ccc(-c4n[nH]c(C5CCCN5)n4)cc23)c1)C1CC1 (stereo unspecified),62.4%
21,FC(F)(F)CNc1ncc2nc(Nc3cc(Cl)cc(Cl)c3)n(C3CCNCC3)c2n1,70.4%
22,O=C(Nc1ccc([N+](=O)[O-])cc1Cl)c1cc(Cl)ccc1O,4.63% (active)
23,CN(C)CCOc1ccc2nc(-c3cccc(OCc4ccccc4)c3)[nH]c2c1C#N,4.87% (active)
24,O=C(Nc1cnc2ccccc2c1)c1ccccc1C(=O)c1ccc(F)cc1,92.9%
25,COc1ccc(C(=O)N2CCC3(CC2)C(=O)N(CC(=O)NCC2CCCCC2)CN3c2ccccc2)c(OC)c1,67.1%

# Same assay, conditions: 100 µM
row,SMILES,growth
1,Cc1cc(Cl)ccc1NC(=S)N(C)C,147%
2,Cc1cc(OCCN2CCOCC2)nn1-c1ccc2ccccc2c1,65%
3,CCN(CC)C(=O)/C(C#N)=C/c1cc(O)c(O)c([N+](=O)[O-])c1,91.8%
4,Cc1ccccc1-c1noc(-c2ccccc2)n1,60.5%
5,CO[C@H]1C[C@H](O[C@@H]2/C(C)=C/C[C@@H]3C[C@@H](C[C@]4(CC[C@H](C)[C@@H](C5CCCCC5)O4)O3)OC(=O)[C@@H]3C=C(C)/C(=N/O)[C@H]4OC/C(=C\C=C\[C@@H]2C)[C@]43O)O[C@@H](C)[C@@H]1O,111%
6,CC(=O)[C@@]1(O)CC[C@H]2[C@H]3CCC4=CC(=O)CC[C@@]4(C)[C@H]3CC[C@@]21C,83.8%
7,CNC(=O)c1cc(-c2n[nH]c3ccc(-c4nc(C5CCCN5)n[nH]4)cc23)ccc1F (stereo unspecified),71.5%
8,CC(C)C(=O)OCC(=O)[C@@]12OC(C3CCCCC3)O[C@@H]1C[C@H]1[C@@H]3CCC4=CC(=O)C=C[C@]4(C)[C@H]3[C@@H](O)C[C@@]12C (stereo partly specified),90.7%
9,c1ccc(-c2ccnc(C3CCN(CC45CNCC4C5)CC3)n2)cc1 (stereo unspecified),134%
10,CC(=O)Oc1ccccc1C(=O)Nc1ncc([N+](=O)[O-])s1,95.6%
11,C[C@@H](O[C@H]1OCCN(Cc2n[nH]c(O)n2)[C@H]1c1ccc(F)cc1)c1cc(C(F)(F)F)cc(C(F)(F)F)c1,5.09% (active)
12,Cc1ccc(-c2noc(-c3ccccc3)n2)cc1,90.5%
13,CC[C@H](Nc1ncnc2[nH]cnc12)c1nc2cccc(F)c2c(=O)n1-c1ccccc1,83.5%
14,C[C@H](Cn1cnc2c(N)ncnc21)OCP(=O)(O)O,81.3%
15,O=C1CN(C(=O)CCC2CCCC2)C(c2ccc(F)cc2)c2cc(Cl)ccc2N1 (stereo unspecified),94.9%
16,COc1ccc(-c2nc3c(NCc4ccccc4)nccc3[nH]2)c(OC)c1,7.79% (active)
17,C[C@H](NC(=O)c1cc2c(F)cccc2[nH]1)c1ccccc1,7.43% (active)
18,Clc1cccc2cnsc12,68.5%

row,SMILES,growth
1,Clc1ccc2ncc(-c3cccc(NC4CCNC4)n3)n2c1 (stereo unspecified),56.6%
2,c1ccc(Nc2cc(Nc3cc(-c4ccccc4)[nH]n3)nc3ccnn23)cc1,10.5% (active)
3,O=C(NCCCNc1nc(Nc2ccc(N3CCOCC3)cc2)ncc1C1CC1)C1CCC1,72.1%
4,COC(=O)N[C@H](C(=O)N[C@@H](Cc1ccccc1)[C@@H](O)CN(Cc1ccc(-c2ccccn2)cc1)NC(=O)[C@@H](NC(=O)OC)C(C)(C)C)C(C)(C)C,105%
5,CCNCc1cc(Nc2ccnc3cc(Cl)ccc23)ccc1O,2.65% (active)
6,c1cc(N2CCC(CN3CCOCC3)CC2)c2sccc2n1,31.4%
7,CC(C)(C)[S@@](=O)N1Cc2cc(C(=O)NCCc3ccncc3)nc(-c3cccc(-c4ccccc4)c3)c2[C@H]1CCO,52.9%
8,CCCCc1nc(Cl)c(CO)n1Cc1ccc(-c2ccccc2-c2nn[nH]n2)cc1,88.8%
9,N=C(N)Nc1ccc(C(=O)Oc2ccc3cc(C(=N)N)ccc3c2)cc1,72.3%
10,Cn1nc(C(=O)Nc2ccc(F)c(Cl)c2)c2c1-c1ccccc1S(=O)(=O)C2,104%
11,COCC[C@H](NC(=O)c1cc2ccc(C(F)(F)F)cc2[nH]1)c1ccccc1,52.2%
12,COc1ccc2cc1Oc1ccc(cc1)C[C@H]1c3cc(c(OC)cc3CCN1C)Oc1c(O)c(OC)cc3c1[C@@H](C2)N(C)CC3,5.12% (active)
13,O=C(Nc1cccc(-c2n[nH]c3ccc(-c4n[nH]c(C5CCCN5)n4)cc23)c1)C1CC1 (stereo unspecified),36.4%
14,FC(F)(F)CNc1ncc2nc(Nc3cc(Cl)cc(Cl)c3)n(C3CCNCC3)c2n1,4.54% (active)
15,O=C(Nc1ccc([N+](=O)[O-])cc1Cl)c1cc(Cl)ccc1O,4.72% (active)
16,CN(C)CCOc1ccc2nc(-c3cccc(OCc4ccccc4)c3)[nH]c2c1C#N,5.16% (active)
17,O=C(Nc1cnc2ccccc2c1)c1ccccc1C(=O)c1ccc(F)cc1,91.8%
18,COc1ccc(C(=O)N2CCC3(CC2)C(=O)N(CC(=O)NCC2CCCCC2)CN3c2ccccc2)c(OC)c1,50.8%
